Rows were chosen to be rich in hits. Some 2.4% of all compounds tested hit in one or more screens of this group.
SmPrx2 inh: Schistosoma Mansoni Peroxiredoxins (Prx2); Schistosoma mansoni peroxiredoxin 2 (Prx2); S. mansoni Prx2 activity coupled to TGR/GSH (TGR is thioredoxin glutathione reductase), NADPH fluorescence loss, qHTS; Potency, µM; hit rate 0.07% among 65,000
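qHTS, coupled TGR/Prx2 format; 15 min compound preincubation at RT; reaction started with H2O2 (2.5 mM aliquot); kinetic NADPH fluorescence decrease, ex 365/em 450 nm.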
AmpC inh det: Promiscuous and Specific Inhibitors of AmpC Beta-Lactamase (assay with detergent). purified AmpC, nitrocefin hydrolysis with detergent. AID 584, 2007. hit rate 0.09% among 71,000. Potency, µM (highest dose often 28.7 µM), inactives show at the top dose activity change, negative = inhibition. P00811; active = well fitted curve in the direction sought with a large enough effect; inconclusive = small, poorly fitted or top-dose-only effect; note: % is set by controls: 0 for no effect and ±100 for the full control effect
Target sequence (P00811 whole entry, looked up): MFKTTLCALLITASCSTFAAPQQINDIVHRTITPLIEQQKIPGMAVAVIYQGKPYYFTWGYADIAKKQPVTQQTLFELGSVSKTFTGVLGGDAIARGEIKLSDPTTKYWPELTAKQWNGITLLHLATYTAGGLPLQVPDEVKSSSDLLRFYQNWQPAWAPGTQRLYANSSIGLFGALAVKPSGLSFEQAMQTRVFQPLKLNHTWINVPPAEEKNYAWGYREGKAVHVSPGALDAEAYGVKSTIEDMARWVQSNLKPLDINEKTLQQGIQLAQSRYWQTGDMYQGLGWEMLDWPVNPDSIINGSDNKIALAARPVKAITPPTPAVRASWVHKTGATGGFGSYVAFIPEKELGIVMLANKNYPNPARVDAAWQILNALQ
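E. coli AmpC (5.3 nM) in 20 mM phosphate pH 7.0 with 0.01% Triton X-100, preincubated 15 min RT with compound; nitrocefin (2 uL of 800 uM stock) hydrolysis followed by 480 nm absorbance every 20 s over 4 min.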
AmpC inh no det: Promiscuous and Specific Inhibitors of AmpC Beta-Lactamase (assay without detergent); AID 585, 2007; hit rate 1.8% among 71,000; P00811; Potency, µM (titrated, usually from 28.7 µM), for inactives: at the highest dose activity change, negative = inhibition; AmpC nitrocefin hydrolysis, absorbance 480 nm, no detergent; note: % of control where 0% means no effect
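Enzyme, pH 7.0 phosphate. Compound titrations were pre-incubated with AmpC for 15 min at room temperature before nitrocefin (stock 800 uM) addition; product formation was recorded at 480 nm every 20 s for 4 min.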
LT uptake inh: qHTS Assay for Anthrax Lethal Toxin Internalization | Cells, anthrax lethal toxin internalization, FRET ratio (460/530) | hit rate 0.67% among 70,000 | Potency, µM (series often up to 40 µM), for inactives: at the top dose activity change, negative = inhibition, hits mostly inhibitors; note: % is set by controls: 0 for no effect and ±100 for the full control effect; nearly all actives have a fitted effect of over 50% in size
* marks the source's active call; other numbers are inactive results; ? = inconclusive; . = not tested or not shown; ! = not active in a repeat; [ ] = dose if it differs, or a comment. Unless noted, calls come from the whole dose curve. Potency is the fitted concentration of half-maximal effect.

SMILES	SmPrx2 inh	AmpC inh det	AmpC inh no det	LT uptake inh
COC(=O)c1ccccc1NC1c2ccccc2C(=O)N1c1cccnc1 (stereo unspecified)	>57	8%	4µM*[single pt active]	-9%
Cc1ccccc1N1C(=O)c2ccccc2C1Nc1cccnc1 (stereo unspecified)	>57	13%	4µM*[single pt active]	-3%
O=c1c(-c2nc3ccccc3o2)c2oc3ccccc3n2c2ccccc12	>57	-5%	48%	13µM*
CS(=O)(=O)Nc1cccc(-c2nc(Nc3ccc(F)cc3)c3ccccc3n2)c1	>57	18%	5%	10µM*
Cc1ccc([C@@]2(C)CC/C(=N/N=C3\CC[C@](C)(c4ccc(C)c(C)c4)c4cc(C)c(C)cc43)c3cc(C)c(C)cc32)cc1C	>57	-3%[5.75 µM]	1%[5.75 µM]	-1%[8 µM]
CN1CCN(c2ccc3nc(-c4ccc5nc(-c6ccc(O)cc6)[nH]c5c4)[nH]c3c2)CC1	>57	-1%[5.75 µM]	-20%[5.75 µM]	9%[8 µM]
O=C(O)c1cccc(SSc2cccc(C(=O)O)c2)c1	>57	-1%[5.75 µM]	0%[5.75 µM]	-14%[8 µM]
CCOC(=O)C1=C(C)Nc2nnnn2C1c1ccc(OC)c(Br)c1 (stereo unspecified)	>57	6%	4µM*[single pt active]	-3%
N#Cc1cc2ccccc2nc1SCC(=O)Nc1ccc(S(=O)(=O)N2CCCC2)cc1	>57	14%	5µM*	-5%
Cc1nc2cc(-c3cccc(F)c3)nn2c(C)c1CCC(=O)N1CCN(c2ccccn2)CC1	>57	10%	4µM*[single pt active]	-16%
CC(=O)[C@H]1CC[C@@H]2[C@]1(C)CC=C1[C@]23C=C[C@]2(C[C@H](O)CC[C@@]12C)[C@H](C(=O)O)[C@@H]3C(=O)O	>57	-5%[5.75 µM]	1%[5.75 µM]	-4%[8 µM]
CC(C)OC(=O)c1nnc(Cc2ccc(F)cc2)o1	>57	13%	9%	0%
CCOc1ccc(C2CC(c3cccc(C)c3)n3ncnc3N2)cc1 (stereo unspecified)	>57	13%	83%	-13%
O=[N+]([O-])/C=C/c1ccccc1	.	16%	-12%	4µM*
Cc1ccc(N=Nc2c(O)ccc3cc(S(=O)(=O)O)ccc23)cc1	>57	-5%[5.75 µM]	-1%[5.75 µM]	-14%[8 µM]
CCC(=O)N1CCN(c2ccc(NC(=O)c3cc4ccccc4o3)cc2Cl)CC1	>57	-5%	109%	10µM*
CCc1cccc(NC2c3ccccc3C(=O)N2c2cccnc2)c1 (stereo unspecified)	>57	9%	4µM*[single pt active]	-3%
OC[C@@H]1NC[C@@H](O)[C@H]1O	>57	1%	5%	10%
CCC(=O)n1nc(-c2ccco2)nc1SCc1ccccc1	>57	-1%	4%	-6%
CCn1c2ccccc2c2cc(NC(=O)c3ccco3)ccc21	.	8%	-5%	13µM*
CC(C)CNc1oc(-c2ccc(F)cc2)nc1C#N	>57	6%	4µM*[single pt active]	?
Cc1nc2ccccc2c2oc(C(=O)NCC3COc4ccccc4O3)cc12 (stereo unspecified)	>57	8%	117%	5µM*
O=C(Cn1c(=O)oc2ccccc21)N1CCN(c2ccc(N3CCOCC3)nn2)CC1	>57	12%	2.5µM*[single pt active]	2%
Cc1cc(C)n(-c2ccc(C(=O)OCC(=O)NCc3ccco3)cc2)n1	>57	-1%	32%	6%
CCCC(=O)c1cc(O)c(O)cc1O	.	6%	?	?
SMILES	SmPrx2 inh	AmpC inh det	AmpC inh no det	LT uptake inh
O=C(Nc1nc(-c2ccc(S(=O)(=O)N3CCCCCC3)cc2)cs1)c1cccs1	>57	-3%	7.9µM*	?
Cc1cc(C(=O)CSc2nc3ccccc3[nH]2)c(C)n1C	>57	-3%	-2%	-8%
Cc1cccc(CCNC(=O)CN(C)S(=O)(=O)c2ccc3c(c2)c(=O)n(C)c(=O)n3C)c1	>57	14%	4µM*[single pt active]	-10%
O=C1Nc2ccccc2SC(c2ccccc2)C1O (stereo unspecified)	>57	-6%	13µM*[single pt active]	-17%
O=C1C(=O)c2ccccc2C(O)=C1Cc1ccccc1	>57	-2%[5.75 µM]	13%[5.75 µM]	-1%[8 µM]
O=C(c1cc2ccccc2cc1OCC(O)CN1CCCCC1)N1CCCCC1 (stereo unspecified)	>57	12%	4µM*[single pt active]	-12%
CC(=O)c1cc2c(cc1NC(=O)CN1CCN(C(=O)c3ccco3)CC1)OCO2	>57	11%	4µM*[single pt active]	-6%
CO[C@@H]1CC=C2CCN3CCC4=C(CC(=O)OC4)[C@]23C1	>57	-1%	-8%	3%
COc1ccc(OCCC(=O)NC2=NCCS2)cc1	>57	-5%	-2%	14%
COc1cc2c(O)c3c(c(-c4ccc5c(c4)OCO5)c2cc1OC)C(=O)OC3	>57	4%	6%	0.02µM*
CC1=C(O)C(=O)[C@H]2O[C@@H]2C1=O	>57	0%	1%	?
C=C1CC[C@@H]2O[C@]2(C)CC[C@@H]2[C@H]1CC2(C)C	>57	-2%	117%	?
Cc1ccc(NC(=O)CSc2nnc(Cn3c(=O)sc4ccccc43)n2C)cc1Cl	>57	8%	4µM*[single pt active]	5%
S=C(S)O[C@@H]1C[C@@H]2C[C@H]1[C@@H]1CCC[C@H]21	>57	16µM*!	16µM*!	?
c1ccc([C@H](c2cccc3c2ccc2ccccc23)[C@H](c2ccccc2)c2cccc3c2ccc2ccccc23)cc1	>57	-2%[5.75 µM]	-14%[5.75 µM]	3%[8 µM]
CCCCSc1c(C)c2cc3c(cc2[nH]c1=O)OCO3	>57	-4%	16µM*[single pt active]	.
CCS(=O)(=O)N1CCC[C@H]2CN3CCc4cc(OC)ccc4[C@@H]3C[C@@H]21	>57	0%	26%	0%
COc1ccc(C2CC(c3ccc(Cl)cc3Cl)n3nc(N)nc3N2)cc1 (stereo unspecified)	>57	14%	108%	14%
COc1cccc(C2CC(c3ccc(C)cc3)n3nc(N)nc3N2)c1 (stereo unspecified)	>57	12%	4µM*[single pt active]	6%
OC[C@@H]1O[C@@H](n2cnc3c(N[C@@H]4C[C@@H]5CC[C@H]4C5)ncnc32)[C@@H](O)[C@H]1O	>57	-3%	-3%	-8%
COc1ccc(C2CC(=O)N3CN(c4ccc(C)c(Cl)c4)CSC3=C2C#N)cc1OC (stereo unspecified)	>57	5%	6%	6.3µM*

Screens deposited in PubChem by National Center for Advancing Translational Sciences (NCATS).
